“And” between values parts separate entries of the source, which are not always exact repeats. Identical values can stand only once. In all, about 310,000 compounds went through this assay and about 1,000 (0.32%) were called active. Only a sample is shown. Entries with a potency or affinity are not part of this list. Unmarked numbers belong to inactive results. The rule behind the calls is not given here.

The test can be described thus: Inhibition of PhoP regulon, Salmonella typhi GFP reporter cells, confirmation, 4 h (AID 1850).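 Note: 0% = induced wells with vehicle and 100% = uninduced wells.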 Conditions: Salmonella Typhi PhoP-promoter GFP reporter, fluorescence, at 50 µM, stronger effect = higher value.
One may read the inhibition as the drop in the measured response relative to a control, in per cent. In the case of `O=C(CN1CCN(c2ccc([N+](=O)[O-])cc2Cl)CC1)N1CCOCC1`, the inhibition was 2.81%.

As to `CC[N+](C)(C)CCN(Cc1ccc(Cl)cc1)c1ccccn1`, the inhibition was 1.18%.

For `COc1ccc(CN(CCN(C)C)c2ccccn2)cc1`, the inhibition is -13% and 6.04%.

With `CCC(=O)N1CCc2cc(S(=O)(=O)NC(Cc3ccccc3)C(=O)O)ccc21` (centres undefined), the inhibition was -1.37%.

`Cc1nc(C(=O)NCCCO)cc2c1[nH]c1ccccc12`: the inhibition was -6.79%.

With `Cc1ccc(S(=O)(=O)N(CC(=O)NCc2ccncc2)Cc2ccc(F)cc2)cc1`, the inhibition is 3.98%.

As for `NC(=S)N/N=C/c1c[nH]c2ccc(OCc3ccccc3)cc12`, the inhibition is -7.88%.

Consider `COc1ccc2[nH]cc(/C=N/NS(=O)(=O)c3ccc(C)cc3)c2c1`, for which the inhibition was 15.2%.

Consider `CSc1cccc(NC(=O)CCCOc2ccc(Cl)cc2C)c1`, for which the inhibition is -5.44%.

Take `CCCNCc1cc(Br)ccc1OCC(=O)NCCc1ccccc1`: the inhibition was -3.03%.

In the case of `CCN(CC)CCNCc1cc(Br)ccc1OCC(=O)NCc1ccccc1`, the inhibition is -28.2%.

With `CCOc1ccccc1CNC(=O)Cn1ccc2cc(S(=O)(=O)N3CCCC3)ccc21`, the inhibition is 3.38%.

On to `Cc1c(C(=O)NC(Cc2ccccc2)c2nc3ccccc3[nH]2)cccc1[N+](=O)[O-]` (centres undefined), for which the inhibition is -6.76%.

With `O=Nc1c(O)n(Cc2ccccc2)c2ccccc12`, the inhibition was -9.56%.

In the case of `O=Nc1c(O)[nH]c2c(F)cccc12`, the inhibition was -3.73%.

On to `CCOC(=O)CC(c1ccc(N)cc1)n1c(C)ccc1C` (centres undefined), for which the inhibition is -3.47%.

With `COc1ccc(Cc2noc(CN3CCCC(C(=O)c4cccs4)C3)n2)cc1OC` (centres undefined), the inhibition was -18.4%.

Regarding `CCn1c(SCC(=O)NC2CCS(=O)(=O)C2)nnc1-c1ccccc1` (centres undefined), the inhibition was 3.32%.

For `Cc1nnc(SCC(=O)NC2CCS(=O)(=O)C2)n1-c1ccccc1` (centres undefined), the inhibition is 6.38%.

For `CN(C)c1nc(SCC(=O)Nc2ccccc2)nc(N2CCOCC2)n1`, the inhibition was 3.38%.

For `O=C1CN(Cc2cc(=O)oc3cc4c(cc23)CCC4)CCN1`, the inhibition was -4.78%.

In the case of `CC1(C)C(=O)Nc2ccccc2N1C(=O)COC(=O)/C=C/c1ccc(OC(F)F)cc1`, the inhibition was -3.59%.

Turning to `COc1cccc(C(C(=O)NC2CCCCC2)N(C(=O)Cc2cccs2)c2ccc(-n3cnnn3)c(OC)c2)c1` (centres undefined), the inhibition is -9.92%.

Turning to `CC1CC(NC(=O)/C(C#N)=C/c2ccc[nH]2)CC(C)(C)C1` (centres undefined), the inhibition was 5.38%.

As to `N#C/C(=C\c1ccccc1)C(=O)NC1CC1`, the inhibition is 2.22%.

Consider `COc1ccc(-n2nc(C(=O)NCC(=O)N3CCN(c4ccccc4)CC3)c3ccccc3c2=O)c(OC)c1`, for which the inhibition was 3.7%.

Take `CCCCCNc1nc(NCCCO)c(C#N)c2c1CN(C)CC2`: the inhibition was -3.01%.

Turning to `CC(C)CCNc1nc(N2CCCC2)c2c(c1C#N)CCN(C)C2`, the inhibition was 19.4%.

In the case of `CC1(c2ccc(Cl)cc2Cl)NC(=O)N(CC(=O)Nc2ccc3[nH]c(=O)[nH]c3c2)C1=O` (centres undefined), the inhibition was -3.74%.

Regarding `COc1ccc(CNC(=O)C2CCCN(S(=O)(=O)N3CCC(C)CC3)C2)c(OC)c1` (centres undefined), the inhibition is -14.4%.

Take `CCN(CC)C(=O)c1sc(N2C(=O)Nc3ccccc3N2O)c(C(=O)OC)c1C`: the inhibition is -7.07%.

On to `Cc1ccc(N2C(=O)CC(Sc3ncccc3C(=O)O)C2=O)cc1` (centres undefined), for which the inhibition is -7.58%.

As to `NC1=NC2(CCCCC2)N=C(Nc2ccc(F)cc2F)N1`, the inhibition was 19%.

Take `CCCCOc1ccc(N2C(N)=NC(N)=NC23CCCCC3)cc1`: the inhibition is 4.38%.

Consider `Cc1ccc(NC2=NC3(CCCC3)N=C(N)N2)c(C)c1`, for which the inhibition was 13.7%.

On to `CCOc1ccc(NC2=NC(C)(C)N=C(N)N2)cc1`, for which the inhibition was 5.96%.

For the compound `Cc1ccc(-c2[nH]ncc2/C=N/n2c(COc3ccccc3)nc3ccccc3c2=O)cc1`, the inhibition was -8.67%.

Take `Cc1nc2ccccc2c(=O)n1/N=C/c1ccccc1O`: the inhibition was 1.57%.

Turning to `Cc1nc2ccccc2c(=O)n1/N=C/c1cn[nH]c1-c1ccccc1`, the inhibition was -0.17%.

Consider `Cc1nc2ccccc2c(=O)n1/N=C/c1cc(Br)cc(Br)c1O`, for which the inhibition is 9.81%.

For `COc1ccc(NC(=O)C2CCCN2C(=O)NCc2ccccc2)cc1` (centres undefined), the inhibition is -5.86%.

As for `CSc1cccc(N2CC(C(=O)N(CC(C)C)c3c(N)n(Cc4ccccc4)c(=O)[nH]c3=O)CC2=O)c1` (centres undefined), the inhibition is -3.17%.

For the compound `CCOc1ccc(C(=O)Nc2nnc(C(C)C)s2)cc1OCC`, the inhibition is -1.68%.

For the compound `COCCN1CCN(C(=O)C2CCC(=O)N(CCc3ccc(Cl)cc3)C2)CC1` (centres undefined), the inhibition was -4.1%.

Regarding `O=C(O)c1cccc(Nc2ccnc(Nc3cccc(C(=O)O)c3)n2)c1`, the inhibition was 2.42%.

On to `Nc1ncnc(Nc2ccc(F)cc2)n1`, for which the inhibition was -3.3%.

Turning to `COc1ccc(Nc2ccnc(Nc3ccc(OC)cc3)n2)cc1`, the inhibition is -1.84%.

Regarding `c1ccc(Nc2cccc(Nc3ccccc3)n2)cc1`, the inhibition was 6.98%.

`Cc1c(C(=O)O)oc2ccc(S(=O)(=O)N3CCCCC3C(=O)O)cc12` (centres undefined): the inhibition was -3.93%.

Take `C/C=C/c1ccc(OCC(O)CN2CCCCC2CC)c(OC)c1` (centres undefined): the inhibition was 8.19%.

On to `S=C1NC2(CCCCC2)NC12CCCCC2`, for which the inhibition was -9.21%.

In the case of `Cc1sc2nc(SCC(N)=O)n(-c3ccccc3)c(=O)c2c1C`, the inhibition is -0.27%.

Take `O=C(NNc1nc2ccccc2s1)c1ccc(F)cc1`: the inhibition is -6.05%.

As to `O=C(NNc1nc2cc3c(cc2s1)OCO3)c1cccc(F)c1`, the inhibition is -11.1%.

On to `CC(C)(C)c1ccc(S(=O)(=O)NNC(=O)C2CCN(Cc3cccc(F)c3)CC2)cc1`, for which the inhibition was 6.86%.

`C=CCOC(=O)C1=C(C)NC(SCC(=O)Nc2nccs2)=C(C#N)C1c1ccc(Cl)cc1` (centres undefined): the inhibition was 3.36%.

As to `CN1CCN(C2Cc3ccccc3Sc3ccc(Cl)cc32)CC1` (centres undefined), the inhibition is -13%.

Regarding `O=C1Cc2ccccc2Sc2ccc(Cl)cc21`, the inhibition is -8.12%.

As to `c1ccc2c(c1)CC(N1CCCCC1)c1ccccc1N2` (centres undefined), the inhibition is -3.45%.

Turning to `CN1CCN(C2Cc3ccccc3Sc3cc(C(F)(F)F)ccc32)CC1` (centres undefined), the inhibition was 2.06%.

For `CN1Cc2cccc3c2C(Cc2ccccc2S3)C1` (centres undefined), the inhibition was -6.53%.

Regarding `NC(=O)CCN1CCN(CCOC2Cc3cc(Cl)ccc3Sc3ccccc32)CC1` (centres undefined), the inhibition is -4.99%.

In the case of `CC(C)c1ccc2c(c1)C(N1CCNCC1)Cc1ccc(F)cc1S2` (centres undefined), the inhibition was 19.3%.

Turning to `c1ccc2c(c1)CC(N1CCCCC1)c1ccccc1S2` (centres undefined), the inhibition was 16.3%.

The record behind these values is PubChem BioAssay AID1850 (Southern Research Specialized Biocontainment Screening …, 2009).
